Test results taken from PubChem BioAssay (Tox21).
Records with an inconclusive call do not appear. Active and inactive are the calls of the source. Unless noted, the call rests on the fitted dose curve; in most records, active means well fitted curve in the direction sought with a large enough effect in the repeat runs; inconclusive means weak or mixed curves; inactive means no such curve, though single readings can be large; an effect the other way counts as inactive or inconclusive.

What was measured:
[1] = qHTS assay for small molecule agonists of the p53 signaling pathway (AID 651631; calls by dose curve; further: nearly all actives have a fitted effect of over 15% in size)
Outline: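 Stably transfected HCT-116 cells (beta-lactamase behind p53 response elements) get compounds after a 5 h settling period; 16 h later at 37 °C, FRET substrate is loaded and fluorescence read after 2 h.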

[2] = qHTS assay for small molecules that induce genotoxicity in human embryonic kidney cells expressing luciferase-tagged ATAD5 (AID 651632); further: nearly all actives have a fitted effect of over 15% in size
Outline: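 HEK293T cells carrying a luciferase reporter tagged to ATAD5 were exposed to compound or DMSO vehicle for 16 hr at 37C, 5% CO2. Amplite was added, and after 30 min at room temperature luciferase activity was read as a marker of ATAD5 induction.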

[3] = qHTS assay for small molecule agonists of the p53 signaling pathway - cell viability (AID 651633; calls by dose curve;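 further: p53RE-bla HCT reporter cells with a stable beta-lactamase p53 reporter; series mostly up to about 83 µM; nearly all actives have a fitted effect of over 30% in size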)
Outline: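 p53RE-bla cells, seeded at 4,000 per well and rested 5 h at 37 C/5% CO2, received compounds in DMSO for 16 h at 37 C. CellTiter-Glo was then added, and luminescence was read after 30 min at room temperature to gauge cytotoxicity.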

[4] = qHTS assay for small molecules that induce genotoxicity in human embryonic kidney cells expressing luciferase-tagged ATAD5 - cell viability (AID 651634; calls by dose curve; further: nearly all actives have a fitted effect of over 25% in size)
Outline: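 HEK293T cells expressing luciferase-tagged ATAD5 were exposed to compound or DMSO for 15.5 hr at 37C, 5% CO2. Viability was then read as live-cell protease activity by CellTiter-Fluor fluorescence after 30 min at 37C.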

[5] = qHTS assay for small molecule disruptors of the mitochondrial membrane potential - cell viability (AID 720634; calls by dose curve;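 further: human HepG2 liver cancer cells; series mostly up to about 83 µM; nearly all actives have a fitted effect of over 20% in size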)
Outline: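 HepG2 cells seeded overnight at 37 C, then exposed to compound or DMSO for 1 hr at 37 C, 5% CO2. m-MPI dye added, then CellTiter-Glo for 30 min at room temperature; viability read as ATP luminescence.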

[6] = qHTS assay for small molecule disruptors of the mitochondrial membrane potential (AID 720635)
Outline: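 HepG2 cells (2,000/well) attached overnight at 37C, then took compound for 1 hr at 37C, 5% CO2. Mito-MPS dye was added for 30 min; fluorescence was read at 490/535 nm (monomers) and 540/590 nm (aggregates).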

[7] = qHTS assay to test for compound auto fluorescence at 590 nm (red) in HepG2 cells (AID 720674)
Outline: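 Rose Bengal sodium served as the red fluorophore standard. HepG2 monolayers (overnight attachment, MEM with 10% FBS) were exposed to test compounds for 1 hr at 37 C and read at Ex 540/Em 590 nm.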

[8] = qHTS assay to test for compound auto fluorescence at 535 nm (green) in HepG2 cells (AID 720675)
[9] = qHTS assay to test for compound auto fluorescence at 460 nm (blue) in HEK293 cells (AID 720678)
Outline: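 Auto fluorescence in the blue band was quantified as triamterene equivalency. HEK293 cells were seeded at 2,000/well, dosed after a 4-5 hr attachment, and kept overnight at 37C before the 405/460 nm reading.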

[10] = qHTS assay to test for compound auto fluorescence at 590 nm (red) in HEK293 cells (AID 720679)
Outline: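 Autofluorescence equivalency to Rose Bengal sodium, 540/590nm, in HEK293 cells exposed overnight to 23 nL compound per well.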

[11] = qHTS assay to test for compound auto fluorescence at 535 nm (green) in HEK293 cells (AID 720680)
[12] = qHTS assay to test for compound auto fluorescence at 460 nm (blue) in HEK293 cell free culture (AID 720681)
Outline: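 Test compounds were pinned into cell-free culture medium (DMEM with 10% FBS) and fluorescence was read directly at Ex/Em 405/460 nm. Signals were expressed as fluorescence equivalents of triamterene, with DMSO vehicle as control.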

[13] = qHTS assay to test for compound auto fluorescence at 590 nm (red) in HEK293 cell free culture (AID 720683)
Outline: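 Tox21 10K library compounds were pinned into cell-free DMEM with 10% FBS and fluorescence was read at excitation 540 nm. Activity is expressed as Rose Bengal sodium equivalency.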

[14] = qHTS assay to test for compound auto fluorescence at 590 nm (red) in HepG2 cell free culture (AID 720684)
Outline: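 Measured in medium alone (MEM containing 10% FBS) following pintool addition of compound; emission at 590 nm with 540 nm excitation, referenced to Rose Bengal sodium.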

[15] = qHTS assay to test for compound auto fluorescence at 460 nm (blue) in HepG2 cell free culture (AID 720685)
Outline: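 Compound (23 nL) or DMSO pinned into cell-free MEM with 10% FBS; blue fluorescence read at 405/460 nm excitation/emission, expressed as auto-fluorescence equivalency to triamterene.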

[16] = qHTS assay to test for compound auto fluorescence at 535 nm (green) in HepG2 cell free culture (AID 720686)
[17] = qHTS assay to test for compound auto fluorescence at 460 nm (blue) in HepG2 cells (AID 720687)
Outline: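 Cells (2,000/well in MEM with 10% FBS) attached overnight at 37 C, then were exposed to compound or DMSO for 1 hr at 37 C, 5% CO2. Fluorescence read at Ex/Em 405/460 nm, expressed as triamterene-equivalent signal.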

[18] = target: Glucocorticoid receptor (Homo sapiens) (UniProt P04150); assay: qHTS assay to identify small molecule agonists of the glucocorticoid receptor (GR) signaling pathway (AID 720691; active means well fitted activation curve with a large enough effect in the signal ratio in the repeat runs, not every such curve was filed as active; the % refers to the signal ratio)
Glucocorticoid receptor (Homo sapiens), sequence (P04150 whole entry, looked up): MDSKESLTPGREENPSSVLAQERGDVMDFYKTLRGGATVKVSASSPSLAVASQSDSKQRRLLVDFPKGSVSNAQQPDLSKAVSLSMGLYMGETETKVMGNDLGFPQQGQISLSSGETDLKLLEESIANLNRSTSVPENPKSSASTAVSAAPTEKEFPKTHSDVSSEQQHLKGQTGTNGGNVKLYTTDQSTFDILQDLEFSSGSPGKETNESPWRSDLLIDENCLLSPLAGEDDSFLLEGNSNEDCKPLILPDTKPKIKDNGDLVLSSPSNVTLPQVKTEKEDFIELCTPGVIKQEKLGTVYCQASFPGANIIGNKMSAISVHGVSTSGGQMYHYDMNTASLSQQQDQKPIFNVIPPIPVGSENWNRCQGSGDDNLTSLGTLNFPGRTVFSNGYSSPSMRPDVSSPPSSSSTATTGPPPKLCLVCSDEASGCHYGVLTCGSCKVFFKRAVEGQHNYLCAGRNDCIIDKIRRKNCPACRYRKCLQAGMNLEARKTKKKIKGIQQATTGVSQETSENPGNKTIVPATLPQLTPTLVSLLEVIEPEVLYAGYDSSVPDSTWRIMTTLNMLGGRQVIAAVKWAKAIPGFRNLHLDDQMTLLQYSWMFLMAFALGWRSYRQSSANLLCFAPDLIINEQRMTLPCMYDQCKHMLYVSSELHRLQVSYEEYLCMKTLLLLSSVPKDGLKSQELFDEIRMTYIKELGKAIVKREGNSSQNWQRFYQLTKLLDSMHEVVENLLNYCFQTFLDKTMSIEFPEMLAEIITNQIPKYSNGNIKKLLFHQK
Outline: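 GR-bla HeLa cells (beta-lactamase reporter under glucocorticoid response element) were plated 4 h at 37 C/5% CO2, given compounds in DMSO, and incubated 18 h at 37 C. LiveBLAzer B/G FRET substrate was added for 2 h at room temperature, then fluorescence intensity read.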

[19] = qHTS assay to test for compound auto fluorescence at 535 nm (green) in HEK293 cell free culture (AID 720682)
Outline: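 Using fluorescein as calibrant, autofluorescence was quantified at 485/535 nm in cell-free DMEM containing 10% FBS after pintool addition of compound or vehicle.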

[20] = target: Glucocorticoid receptor (Homo sapiens) (UniProt P04150); assay: qHTS assay to identify small molecule antagonists of the glucocorticoid receptor (GR) signaling pathway (AID 720692; active means well fitted inhibition curve with a large enough effect in the signal ratio in the repeat runs, not every such curve was filed as active; the % refers to the signal ratio)
Outline: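 GR-bla HeLa cells (beta-lactamase reporter under glucocorticoid response element) were pre-plated 4 h at 37 C, treated with compounds plus 5 nM dexamethasone (final) for 18 h, then read by LiveBLAzer B/G FRET fluorescence after 2 h.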
On the % scale 0 is the no-effect control and ±100 the full control effect.

CC(C)CC(O)Cc1ccccc1 (stereo not drawn)
inactive: Potency [1] | Potency [2] | outcome [3] | outcome [4] | outcome [5] | Potency [6] | outcome [7] | outcome [8] | outcome [9] | outcome [10] | outcome [11] | outcome [12] | outcome [13] | outcome [14] | outcome [15] | outcome [16] | outcome [17] | Potency [18]

C/C=C(\C)C(=O)OC/C=C(\C)CCC=C(C)C
inactive: Potency [1] | Potency [2] | outcome [3] | outcome [4] | outcome [5] | Potency [6] | outcome [7] | outcome [8] | outcome [9] | outcome [10] | outcome [11] | outcome [12] | outcome [19] | outcome [13] | outcome [14] | outcome [16] | outcome [17] | Potency [18] | outcome [20]

CCCCCCCCC1CO1 (stereo not drawn)
inactive: Potency [1] | Potency [2] | outcome [3] | outcome [4] | outcome [5] | Potency [6] | outcome [7] | outcome [8] | outcome [9] | outcome [10] | outcome [11] | outcome [12] | outcome [19] | outcome [13] | outcome [15] | outcome [17] | Potency [18] | outcome [20]

CCCCN=C(N)N=C(N)N
inactive: Potency [1] | Potency [2] | outcome [3] | outcome [4] | outcome [5] | Potency [6] | outcome [7] | outcome [8] | outcome [9] | outcome [10] | outcome [11] | outcome [12] | outcome [19] | outcome [13] | outcome [14] | outcome [16] | outcome [17] | Potency [18] | outcome [20]

Cc1ccc(N)nc1
inactive: Potency [1] | Potency [2] | outcome [3] | outcome [4] | outcome [5] | Potency [6] | outcome [7] | outcome [8] | outcome [9] | outcome [10] | outcome [11] | outcome [12] | outcome [13] | outcome [14] | outcome [16] | outcome [17]

CC(O)C(CO)C(C)O (stereo not drawn)
inactive: Potency [1] | Potency [2] | outcome [3] | outcome [4] | outcome [5] | Potency [6] | outcome [7] | outcome [8] | outcome [9] | outcome [10] | outcome [11] | outcome [12] | outcome [19] | outcome [13] | outcome [14] | outcome [16] | outcome [17] | Potency [18] | outcome [20]

CCCC(=O)C(CC)Sc1ccoc1C (stereo not drawn)
inactive: Potency [1] | Potency [2] | outcome [3] | outcome [4] | outcome [5] | Potency [6] | outcome [7] | outcome [8] | outcome [9] | outcome [10] | outcome [11] | outcome [12] | outcome [13] | outcome [14] | outcome [15] | outcome [16] | outcome [17]

COc1cnc(NS(=O)(=O)c2ccc(N)cc2)nc1
inactive: Potency [1] | Potency [2] | outcome [3] | outcome [4] | outcome [5] | Potency [6] | fluorescence, relative to Rose Bengal [7] -0.0895% [at 18.6 µM] | fluorescence, % of fluorescein control [8] -0.0734% [at 18.6 µM] | fluorescence, % of triamterene [9] 0.0096% [at 18.6 µM] | fluorescence, % of fluorescent control [10] 0.0444% [at 18.6 µM] | fluorescence, % of fluorescein [11] -0.0702% [at 18.6 µM] | fluorescence, % of fluorescent control [12] 0.0732% [at 18.6 µM] | fluorescence, % of fluorescent control [13] -0.0163% [at 18.6 µM] | fluorescence, % of fluorescent control [15] 0.0024% [at 18.6 µM] | fluorescence, % of fluorescent control [17] 0.0082% [at 18.6 µM] | Potency [18] | outcome [20]
